Source: PubChem (Johns Hopkins Ion Channel Center)
KCNQ2 block = KCNQ2 (rat) channel inhibition; CHO-K1 KCNQ2, FluxOR thallium flux, 20 min; stronger effect = lower value; AID 2156; hit rate 1.1% among 310,000; B-score at 10 µM; O88943;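 active = fluorescence ratio B-score at most minus 3 library SDs, with starting brightness B-score within 2 library SDs, cut at about -5.5 in these data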
Target sequence (O88943 whole entry, looked up): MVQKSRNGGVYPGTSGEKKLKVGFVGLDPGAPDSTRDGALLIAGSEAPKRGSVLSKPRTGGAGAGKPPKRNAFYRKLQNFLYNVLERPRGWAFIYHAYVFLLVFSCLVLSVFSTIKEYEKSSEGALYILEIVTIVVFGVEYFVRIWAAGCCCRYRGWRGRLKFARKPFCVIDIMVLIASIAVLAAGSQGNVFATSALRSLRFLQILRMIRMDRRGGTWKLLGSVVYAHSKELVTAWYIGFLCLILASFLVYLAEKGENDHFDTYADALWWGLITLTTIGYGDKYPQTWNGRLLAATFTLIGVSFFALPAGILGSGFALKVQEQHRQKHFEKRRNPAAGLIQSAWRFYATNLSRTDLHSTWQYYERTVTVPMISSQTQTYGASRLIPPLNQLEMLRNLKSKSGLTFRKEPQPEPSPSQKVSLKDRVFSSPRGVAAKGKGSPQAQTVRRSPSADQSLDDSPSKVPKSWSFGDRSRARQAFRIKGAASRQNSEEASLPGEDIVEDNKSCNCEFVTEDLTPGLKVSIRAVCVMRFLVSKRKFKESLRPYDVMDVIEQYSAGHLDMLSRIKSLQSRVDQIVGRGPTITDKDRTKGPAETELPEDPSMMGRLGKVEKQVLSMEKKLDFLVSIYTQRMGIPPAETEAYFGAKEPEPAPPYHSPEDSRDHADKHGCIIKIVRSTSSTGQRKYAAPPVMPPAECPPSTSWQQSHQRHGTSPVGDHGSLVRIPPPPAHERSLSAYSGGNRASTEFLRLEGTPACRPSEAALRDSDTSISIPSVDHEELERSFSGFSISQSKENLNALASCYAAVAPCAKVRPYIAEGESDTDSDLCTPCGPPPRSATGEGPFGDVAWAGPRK
KCNQ2 enhance = enhances the rat KCNQ2 potassium channel. CHO-K1 KCNQ2, FluxOR thallium flux fluorescence; stronger effect = higher value. hit rate 0.54% among 310,000. B-score at 10 µM. O88943;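 active = fluorescence ratio B-score at least 3 SD of library B-scores, with initial fluorescence B-score within 3 of them, cut at about 5.3 in these data; same plate scores as AID 2156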;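 note: B-score of peak minus minimum over baseline fluorescence ratio after K+ and Tl+ stimulus; positive B-score means potentiation of KCNQ2 with more thallium influx and brighter signal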
Active calls of the source: *; i = inactive; · = no result shown. Shown are actives, neighbours in structure and some others; about 1.6% of the full set was active somewhere.

SMILES	KCNQ2 block	KCNQ2 enhance
O=C(N1CCN(c2ncccn2)CC1)C12CC3CC(CC(C3)C1)C2	i	0.58
CCOC(=O)c1ccc(N2C(=O)CC(NC3CCN(C(=O)c4ccc(F)cc4)CC3)C2=O)cc1 (stereo not drawn)	-9.5*	-9.5
O=C(Cn1nc(Cc2ccncc2)c2ccccc2c1=O)Nc1cccnc1Cl	i	0.02
Cc1cc(C(F)(F)F)nn1Cc1n[nH]c(=S)n1-c1ccc(F)cc1	i	0.62
Cc1cccc(-n2ncc3c2CCCC3NC(=O)CCCN2CCCCC2=O)c1C (stereo not drawn)	i	1.04
CCCCC(=O)Nc1ccc(C(N)=O)cc1	i	0.4
Cc1ccc(Cl)c(OCCCN(C)Cc2ccccc2)c1	i	·
COCCOC(=O)c1c(C)oc2ccc(O)c(CN3CCC(C)CC3)c12	i	0.11
COc1ccccc1OCC(=O)Nc1ccccc1C(=O)N1CCCCC1	i	·
COc1cccc(NC(=O)C2C3C=CC4(O3)C2C(=O)N(CCCN2CCCCC2)C4C(=O)NC2CCCCC2)c1 (stereo not drawn)	i	·
Cc1coc2cc3oc(=O)c(CCC(=O)N4CCC(C(=O)O)(c5ccccc5)CC4)c(C)c3cc12	i	·
O=C(NC(NCc1ccccc1)C(Cl)(Cl)Cl)c1cccnc1 (stereo not drawn)	i	·
CCc1ccc(N/C(SCc2ccccc2C)=C(/C#N)C(=O)NCc2ccco2)cc1	-6.11*	-6.11
Cc1cccc(N(C)S(=O)(=O)c2ccc(-c3cnc(C4CC4)o3)cc2)c1	-9.89*	-9.89
Cc1cc(NC(=O)CS(=O)(=O)c2cn(Cc3cccc(F)c3)c3ccccc23)no1	-5.69*	-5.69
Cc1cccc(NS(=O)(=O)c2ccc(OCC(=O)N3CCCC3)cc2)c1	i	·
c1ccc2sc(SCc3ccc(-c4nnco4)cc3)nc2c1	-7.1*	-7.1
Cc1ccc(OCc2cc(C(=O)N3CCCC(O)C3)no2)cn1 (stereo not drawn)	i	·
Cc1c(Cl)ccc2c(C(=O)Nc3cc(C(C)(C)C)on3)cc(-c3ccccn3)nc12	-5.93*	-5.93
O=C(CN(Cc1ccccc1)C(=O)CNS(=O)(=O)c1ccc(F)cc1)NCc1ccco1	i	·
COc1ccc2oc(C(=O)OCC(=O)N3CCC(C)CC3)c(C)c2c1	i	4.56
Cc1ccc(NS(=O)(=O)c2ccc(-n3cccn3)cc2)nc1	i	0.46
O=C(Oc1ccc(Br)cc1C(=O)/C=C/c1ccccc1F)c1ccco1	-7.16*	-7.16
COc1ccc(/C=C(/NC(=O)c2ccccc2)C(=O)NCc2ccco2)cc1	i	1.73
O=C(Nc1ccc(F)cc1F)c1sccc1SCc1cccc(C(F)(F)F)c1	-5.94*	-5.94
SMILES	KCNQ2 block	KCNQ2 enhance
CCOc1ccc2nc(/N=C/c3c(C)[nH]n(-c4ccccc4)c3=O)sc2c1	i	20.2*
CCOC(=O)C1CCCN(CC(=O)NC2=Nc3ccccc3N=C(C)C2c2ccccc2)C1 (stereo not drawn)	i	·
O=C(c1ccc(S(=O)(=O)Nc2cccc(C(F)(F)F)c2)cc1)N1CCC1	i	0.45
Cc1onc(-c2ccccc2)c1CNS(=O)(=O)c1ccc(F)cc1F	i	·
C=CCc1cccc(/C=N/NC(=O)CNc2ccccc2OC)c1O	i	6.2*
Cc1ccc2c(c1)cc(CN(Cc1ccco1)C(=O)N1CCOCC1)c1nnnn12	-8.82*	-8.82
O=C(c1ccc(F)cc1F)N1CCN(c2ccccn2)CC1	i	·
Cc1cccc(CN2CCN(C(c3ccccc3)c3ccc(Cl)cc3)CC2)c1 (stereo not drawn)	-5.94*	-5.94
CC(OC(=O)c1nc(Cl)ccc1Cl)C(=O)c1ccccc1 (stereo not drawn)	i	·
O=C(NCCc1cn2ccccc2n1)c1cc(COc2ccc3ncccc3c2)on1	-6.04*	-6.04
Cc1cc(Br)c(NC(=O)COC(=O)C2CC2C)c(Br)c1 (stereo not drawn)	i	3.5
CCOC(=O)N1CCN(CCC(=O)Nc2ccc(C)cc2)CC1	i	1.16
CCC1(C)Cc2ccccc2-c2nc(-c3ccccc3)oc(=O)c21 (stereo not drawn)	-5.54*	-5.54
COc1ccc(NC(=O)C(=O)NNC(=O)C(C)Oc2ccc(Cl)cc2Cl)cc1 (stereo not drawn)	i	20.1*
COc1ccc(OC)c(-c2cc(C(=O)Nc3cccc(Cl)c3)no2)c1	-7.45*	-7.45
CCC(=O)Nc1ccc(N2CCN(S(C)(=O)=O)CC2)cc1	i	·
COc1cccc(NC(=O)COC(=O)CC(NC(N)=O)c2ccc(Cl)cc2)c1 (stereo not drawn)	i	·
Cc1c(C(=O)NC2CCCCC2C)oc2ccccc12 (stereo not drawn)	i	0.33
Cc1ccc(C)c(NC(=S)NNC(=O)c2csc3c2CCCC3)c1	i	2.6
CCCOC(=O)Nc1c(C)cccc1C(C)C	i	·
